Experimental data published in PubChem BioAssay (NCATS).
Records with an inconclusive call do not appear. Unmarked numbers belong to inactive results. Calls follow the shape of the dose curve; as a rule, active = well fitted activation curve with a large enough effect; inconclusive = small, poorly fitted or top-dose-only effect; inactive = flat fitted curve, though single readings scatter.

Experiment: Primary redox qHTS assay for identification of artifact compounds. (AID 1845223)
Settings: Amplex Red/HRP redox cycling with DTT, fluorescence; series mostly up to 53.8 µM; redox activity (% of DA3003): at the top concentration
Description: PI: Alexander Tropsha Ph.D.
UNC Eshelman School of Pharmacy
University of North Carolina, Chapel Hill, North Carolina
Hits from high-throughput screening (HTS) of chemical libraries are often false positives due to their interference with the assay detection technology. In response to this problem, we generated the largest publicly available library of chemical liabilities and developed a free webtool to predict HTS artifacts, both of which are described herein. More specifically, we generated, curated, and integrated HTS datasets for thiol reactivity, redox activity, and luciferase (firefly and nano) activity. Using these curated datasets, we developed and validated several Quantitative Structure-Interference Relationship (QSIR) models to predict nuisance behavior. […] These models were employed for virtual profiling of the National Center for Advancing Translational Science's (NCATS) in-house library, and 256 compounds for each assay were selected for the experimental validation of nuisance behavior. The BA for these external predictions ranged from 58 to 78% for compounds within the applicability domains of the models. […] The models developed in this study, along with aggregation models previously developed by our group (SCAM Detective) were implemented in "Liability Predictor," an online tool which may be used as part of chemical library design or for triaging HTS hits. Both the models and the curated datasets are publicly available at https://liability.mml.unc.edu/.
SEQUENCE No. (e.g., 1, 2, 3, etc.); […] (e.g., Cells, Incubation, Reagent, etc.); VALUE; DESCRIPTION.
1; Reagent; 3 uL; Amplex Red and HRP mixture.
2; Compounds and control; 16 nL; Kalypsis pin tool (Wako USA) equipped with a 1536-well pin head. […]
6; Detection; Fluorescence, ViewLux microplate reader, 525 nm excitation, 598 nm emission.
NOTES (numbers refer to Sequence numbers above)
1. 3 uL of a mixture containing Amplex Red (25 uM final concentration) and horseradish peroxidase (HRP; 250 mU/mL final concentration) in assay buffer (HBSS) was dispensed into all wells of a 1536-well assay plate (solid-bottom black plate; Greiner Bio One, Monroe, NC).
2. A Wako Pin-tool (Wako Automation, Richmond, VA) was used to transfer 16 nL of compounds (consisting of 7-plates in qHTS format, final concentration range 18.3 nM to 114 uM) or control DA3003 (final concentration range 1.22 nM to 40 uM).
3. 15 min. incubation at room temperature protected from light.
4. 1 uL of DTT (prepared fresh; final concentration 250 uM) was dispensed for a final assay volume of 4 uL.
5. Plates were centrifuged (121xg, 15 seconds) and incubated for 30 minutes at room temperature protected from light.
6. Samples were read for fluorescence (Ex/Em = 525(20)/598(25) nm) on a ViewLux CCD imager (PerkinElmer). Data were normalized to DMSO (0% activity) and DA3003 (10 uM final concentration; 100% activity) and the resulting percent inhibition data were fitted to a 4-parameter Hill equation using NCATS in-house software.
For C[C@H](NCc1ccc(OCc2ccccc2F)cc1)C(N)=O, the “redox activity (% of DA3003)” value was -5.55%.
With CC(C)(O)c1ccc2c(c1)C(O)CC1C(C)(C(=O)O)CCCC21C (stereo not given) the “redox activity (% of DA3003)” value was -5.98%.
With C=C1C[C@]23C[C@H]1CC[C@H]2[C@@]12C=C[C@H](O)[C@@](C)(C(=O)O1)[C@H]2[C@@H]3C(=O)O the “redox activity (% of DA3003)” value was -12.5%.
In the case of CC(=O)O[C@H]1[C@H](Oc2ccccc2COC(=O)C2(O)C=CCCC2=O)O[C@H](CO)[C@@H](O)[C@@H]1O (stereo not given in full), the “redox activity (% of DA3003)” value is reported as -8.36% [at 25.6 µM].
In the case of CCOc1c2c(c(OCC)c3ccccc13)C(=O)N(c1ccc(CC(=O)NS(=O)(=O)c3ccccc3)cc1)C2, the “redox activity (% of DA3003)” value is reported as -0.704%.
For CNC(=O)O[C@H]1COc2ccc(N3CCN(C4COC4)CC3)cc2[C@@H]1NC(=O)c1ccc(F)cc1, the “redox activity (% of DA3003)” value was 8.14%.
With C=C1CC[C@@H]2[C@](C)(CO[C@@H]3O[C@H](CO)[C@@H](O)[C@H](O)[C@H]3O)CCC[C@@]2(C)[C@@H]1CCC1=CCOC1=O the “redox activity (% of DA3003)” value was 15.2% [at 25.6 µM].
For COc1cc(COC2OC(CO)C(O)C(O)C2O)cc(OC)c1O (stereo not given), the “redox activity (% of DA3003)” value was -12.8%.
With CC(C)(O)c1ccc2c(c1)C(=O)CC1[C@](C)(CO)CCC[C@]21C (stereo not given in full) the “redox activity (% of DA3003)” value was 4.67%.
In the case of CCC(CCO[C@@H]1O[C@H](CO[C@H]2OC[C@](O)(CO)[C@H]2O)[C@@H](O)[C@H](O)[C@H]1O)C(C)(C)O (stereo not given in full), the “redox activity (% of DA3003)” value is reported as -15.5% [at 25.6 µM].
In the case of CC1(C)CC2C(C1)C1(C)CCC13OC3(CO)C2O (stereo not given), the “redox activity (% of DA3003)” value is reported as -0.985%.
With C=CC(C)(C)C12CC3C(=O)NC(Cc4cnc[nH]4)C(=O)N3C1Nc1ccccc12 (stereo not given) the “redox activity (% of DA3003)” value was -2.82%.
With Cc1nc2c(-c3cnc(N)nc3)nc(N3CCOCC3)nc2n1C(C)C the “redox activity (% of DA3003)” value was -9.76%.
In the case of Nc1ncnc2c1ncn2[C@H]1CCCO1, the “redox activity (% of DA3003)” value is reported as -5.58%.
For CC(C)C1=CC2=CCC3[C@](C)(CCC[C@@]3(C)C(=O)O)C2CC1O (stereo not given in full), the “redox activity (% of DA3003)” value was -4.87%.
For Clc1ccc(CN[C@H]2CCN(c3ncc(Br)cn3)C2)c(Cl)c1, the “redox activity (% of DA3003)” value was 14.5%.
With CCC(C)(O)C(O)C(=O)OCc1ccc(O[C@@H]2O[C@H](CO)[C@@H](O)[C@H](O)[C@H]2O)c(OC)c1 (stereo not given in full) the “redox activity (% of DA3003)” value was -1.23% [at 25.6 µM].
For CC1CCC2(C)C(CC(O)C(O)C23CO3)C1(C)CCC1=CC(O)OC1=O (stereo not given), the “redox activity (% of DA3003)” value was -4.96%.
Molecule CC1(C)CC2C3=CCC4C5(C)CCC(OC6OC(C(=O)O)C(O)C(O)C6OC6OC(CO)C(O)C(O)C6OC6OC(CO)C(O)C(O)C6O)C(C)(CO)C5CCC4(C)C3(C)CCC2(C)C(OC2OCC(O)C(OC3OC(CO)C(O)C(O)C3O)C2O)C1O (stereo not given) has a redox activity (% of DA3003) of 10.1% [at 11.5 µM].
For COc1cccc2c1CCC[C@H]2CN(C)CCc1ccc2ccoc2c1, the “redox activity (% of DA3003)” value was -2.21%.
In the case of CC(/C=C/C1(O)C(C)CC(O)CC1(C)C)OC1OC(CO)C(O)C(O)C1O (stereo not given), the “redox activity (% of DA3003)” value is reported as -13.9%.
With CC(C)NC[C@H](O)COc1ccc(CCOCC2CC2)cc1 the “redox activity (% of DA3003)” value was -0.113%.
In the case of C/C=C(\C)C(=O)OC[C@H]1O[C@H](O[C@H]2O[C@H](CO)[C@@H](OC(=O)/C(C)=C/C)[C@H](O)[C@H]2O[C@@H]2O[C@H](CO)[C@@H](O)[C@H](O)[C@H]2O)[C@H](O[C@@H]2O[C@H](CO)[C@@H](O)[C@H](O)[C@H]2O)[C@@H](O)[C@@H]1O, the redox activity (% of DA3003) is reported as 3.6% [at 11.5 µM].
For CC(=O)[C@@H]1CC[C@]2(C(=O)O)CC[C@]3(C)C(CCC4[C@@]5(C)CC[C@H](O)C(C)(C)C5CC[C@]43C)C12 (stereo not given in full), the “redox activity (% of DA3003)” value was -2.66% [at 25.6 µM].
For CC1=CCC2C(C)(CO)CCCC2(CO)C1CO (stereo not given), the “redox activity (% of DA3003)” value was 6.27%.
In the case of O=S(=O)(NC1CCNCC1)c1cc(S(=O)(=O)c2ccccc2)ccc1C(F)(F)F, the “redox activity (% of DA3003)” value is reported as -5.83%.
For COc1cc(/C=C/c2cc(O)cc(O[C@@H]3O[C@H](CO)[C@@H](O)[C@H](O)[C@H]3O)c2)ccc1O, the “redox activity (% of DA3003)” value was -3.33% [at 25.6 µM].
With C=C1CCC2(OC1)OC1CC3C4CC=C5CC(O)CC(O[C@@H]6OC[C@@H](O)[C@H](O)[C@H]6O)C5(C)C4CCC3(C)C1(O)C2C (stereo not given in full) the “redox activity (% of DA3003)” value was -3.33% [at 25.6 µM].
For CC(C)CC(=O)OC[C@H]1O[C@@](COC(=O)CC(C)C)(O[C@H]2O[C@H](CO)[C@@H](O)[C@H](O)[C@H]2O)[C@@H](OC(=O)CC(C)C)[C@@H]1OC(=O)CC(C)C, the “redox activity (% of DA3003)” value was -2.07% [at 25.6 µM].
For COc1cc(C(=O)OC[C@H]2O[C@H](O[C@@]3(CO)O[C@@H](CO)[C@H](O)[C@H]3O)[C@H](O)[C@@H](O)[C@@H]2O)ccc1O, the “redox activity (% of DA3003)” value was -12.6% [at 25.6 µM].
In the case of COc1ccc2c3c1O[C@H]1C[C@@H](O)C=C[C@@]31CCN(C)C2, the “redox activity (% of DA3003)” value is reported as -3.31%.
With C=CC1(C)CC2=CCC3C(C)(C(=O)O)CCCC3(C)C2CC1OC(C)=O (stereo not given) the “redox activity (% of DA3003)” value was 2.62%.
For CC(C)=CCC[C@](C)(O[C@@H]1O[C@H](CO[C@@H]2OC[C@@H](O)[C@H](O)[C@H]2O)[C@@H](O)[C@H](O)[C@H]1O)[C@H]1CC[C@]2(C)[C@@H]1[C@H](O)C[C@@H]1[C@@]3(C)CC[C@H](O[C@@H]4O[C@H](CO)[C@@H](O)[C@H](O)[C@H]4O[C@@H]4O[C@H](CO)[C@@H](O)[C@H](O)[C@H]4O)C(C)(C)[C@@H]3CC[C@]12C, the “redox activity (% of DA3003)” value was 4.56% [at 25.6 µM].
With CC1CCC(=O)CC(O)C(O)CC(=O)O1 (stereo not given) the “redox activity (% of DA3003)” value was 17.3%.
For C=C1CC23CCC4[C@@](C)(CCC[C@@]4(C)C(=O)O)C2CCC1C3 (stereo not given in full), the “redox activity (% of DA3003)” value was 6.09%.
In the case of CC(O)C(O)/C=C/C=C/C(=O)O[C@@H]1C=C2COC(=O)[C@]2(O)[C@@]2(C)CCCC(C)(C)C12 (stereo not given in full), the “redox activity (% of DA3003)” value is reported as -4.04% [at 25.6 µM].
In the case of O=C(c1ccc(NS(=O)(=O)c2cccc3cccnc23)cc1)N1CCN(CC2CC2)CC1, the “redox activity (% of DA3003)” value is reported as 6.26%.
For CCCCN(CCCC)C(=O)CN1C[C@H](c2ccc3c(c2)OCO3)[C@@H](C(=O)O)[C@@H]1c1ccc(OC)cc1, the “redox activity (% of DA3003)” value was 11.7%.
For OC1COC(OCC2OC(OCCc3ccccc3)C(O)C(O)C2O)C(O)C1O (stereo not given), the “redox activity (% of DA3003)” value was -0.075% [at 25.6 µM].
In the case of Cc1cn2c(N)c(Cl)cc(C(=O)NCC3CCN(CC(C)C)CC3)c2n1, the “redox activity (% of DA3003)” value is reported as -1.56%.
